PubChem BioAssay (NCATS)
Inconclusive results are not listed. A number with no mark means an inactive call. The source made the active and inactive calls. The call rests on the fitted dose curve; in most records, active means well fitted inhibition curve with a large enough effect; inconclusive means small, poorly fitted or top-dose-only effect; inactive means flat fitted curve, though single readings scatter.

target: Glutathione peroxidase 1 (Homo sapiens) (UniProt P07203); experiment: Primary qHTS Assay for Inhibitors of Recombinant Selenoprotein Glutathione Peroxidase 1 (GPX1) (AID 1845191); details: recombinant GPX1, GR-coupled NADPH fluorescence, 15 min; series mostly up to 48.8 µM; activity, negative = inhibition: at the top concentration; further: nearly all actives have a fitted effect of over 65% in size
Sequence (P07203 whole entry, looked up): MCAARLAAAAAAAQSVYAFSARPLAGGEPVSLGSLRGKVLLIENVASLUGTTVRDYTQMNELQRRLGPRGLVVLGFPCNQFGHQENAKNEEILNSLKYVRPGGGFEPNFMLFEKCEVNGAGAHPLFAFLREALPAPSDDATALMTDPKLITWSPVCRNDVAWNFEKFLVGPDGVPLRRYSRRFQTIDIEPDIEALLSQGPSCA
Source text: Assay Provider: Elias S.J. Arner MD PhD.
Department of Medical Biochemistry and Biophysics
Karolinska Institutet, Solna, Stockholm, Sweden
Selenoprotein glutathione peroxidases (GPX), like the ubiquitously expressed GPX1 and the ferroptosis modulator GPX4, enact their antioxidant activities by reducing hydroperoxides using glutathione. […] GPX1 and GPX4 inhibitors have thus shown promise as anti-cancer agents. Existing inhibitors are often promiscuous, or modulate GPX activity only indirectly, so novel direct inhibitors identified through screening against GPX1 and GPX4 could be valuable. Here, we developed optimized glutathione reductase (GR)-coupled GPX assays for the biochemical high-throughput screen (HTS) of almost 12,000 compounds with known mechanisms of action. Initial hits were triaged using a GR counter-screen, assessed for isoform specificity using a separate GPX2 assay, and were assessed for general selenocysteine-targeting activity using a thioredoxin reductase (TXNRD1) assay. With this suite of assays, we identified novel GPX1/GPX2- and GPX4-specific inhibitors and can here present a validated pipeline for future discovery research for selenoprotein-targeting agents.
SEQUENCE No. (e.g., 1, 2, 3, etc.); […] (e.g., Cells, Incubation, Reagent, etc.); VALUE; DESCRIPTION.
1; Reagent 1; 3 uL; GPx1 enzyme or no enzyme control in 1536-well, black, solid Greiner assay plate.
2; Compound; 25 nL; Kalypsis pin tool (Wako USA) equipped with a 1536-well pin head.
3; Incubation; 30 min; room temperature.
4; Reagent 2; 1 uL; 10 nM GPX1, 1 mM GSH, 0.5 mM CHP, 0.5 mM NADPH, 100 nM GR, 0.01% BSA substrate
5; Detection; Fluorescence; ViewLux microplate reader, excitation 340 nm and emission 450 nm.
6; Incubation; 15 min; room temperature.
7; Detection; Fluorescence; ViewLux microplate reader, excitation 340 nm and emission 450 nm.
NOTES (numbers refer to Sequence numbers above)
1. 3 uL of 16.66 nM GPX1 and 0.016% BSA in assay buffer (50 mM Tris-HCl, 2 mM EDTA (pH 7.5), 150 mM NaCl) was added to columns 3-48 of 1536-well assay plates using a BioRAPTR Flying Reagent Dispenser (Let's Go Robotics (LGR), Carlsbad, CA). A no-enzyme control (0.01% BSA in TES assay buffer) was added to columns 1-2.
2. 25 nL of test compounds and DMSO controls were added to each well with a pin tool (Kalypsys).
3. The assay plates were incubated for 30 minutes at room temperature.
4. 1 uL of master mix (500 nM glutathione reductase (GR), 5 mM reduced glutathione (GSH), 2.5 mM NADPH in assay buffer) was added. 1 uL of cumene hydroperoxide (CHP) ([2.5 mM] in 50% EtOH) was then added within 5 minutes to initiate the reaction. Final concentrations were: 10 nM GPX1, 1 mM GSH, 0.5 mM CHP, 0.5 mM NADPH, 100 nM GR, 0.01% BSA.
5. Initial fluorescence readout (t=0) at 340/450 nm was measured using a ViewLux multimodal detector (PerkinElmer, Waltham, MA).
7. Endpoint fluorescence readout (t=15) at 340/450 nm was measured 15 min after room temperature incubation.
On the % scale 0 is the no-effect control and ±100 the full control effect; potency means the concentration at half of the fitted maximal effect.

Row | Compound | Potency | outcome | activity, negative = inhibition
1 | Cc1ccc(C(=O)Nc2ccc(Oc3cc4cnn(C)c4cc3-c3cn[nH]c3)c(F)c2)c(=O)n1-c1ccc(F)cc1 | inactive | – | –
2 | CC(C)(O)/C=C1/C(=O)C(C)(C)C(=O)C(C)(C)C1(O)O[C@@H]1O[C@H](COC(=O)c2cc(O)c(O)c(O)c2)[C@@H](O)[C@H](O)[C@H]1O (stereo not given in full) | – | inactive [at 15.3 µM] | –
3 | N[C@H]1C[C@H]1c1ccc(-c2cccc(O)c2)cc1 | inactive | – | –
4 | CC1(C)OC(=O)C(OCC2CC2)=C1c1ccc(S(C)(=O)=O)cc1 | inactive | – | –
5 | Cc1c(CN(C)C(=O)/C=C/c2cnc3c(c2)CCC(=O)N3)oc2ccccc12 | – | inactive | –
6 | C/C=C/C=C/C=C/C(=O)O[C@@H]1[C@@H](OC)C2=C(C(=O)N(C(C)C(=O)O)C2)[C@@]2(C)CCCC(C)(C)[C@H]12 (stereo not given in full) | – | inactive [at 27.7 µM] | –
7 | O=C(CCO[C@@H]1O[C@H](CO)[C@@H](O)[C@H](O)[C@H]1O)c1ccc(O)cc1 | – | – | -12.4% [at 27.7 µM]
8 | CCOC(=O)[C@H](CCc1ccccc1)CC1(C(=O)N[C@H]2CCc3ccccc3N(CC(=O)O)C2=O)CCCC1 | – | – | -5.88%
9 | COc1cc2c(cc1OC)CN(C(=O)[C@@H](NCc1ccncc1)C(C)(C)C)CC2 | – | inactive | –
10 | COc1cc(O[C@@H]2O[C@H](CO)[C@@H](O)[C@H](O)[C@H]2O)c(CCC(=O)OC[C@H]2O[C@@H](Oc3cc(OC)c(C4OC(=O)C(C)(O)C4O)cc3CCC(=O)O)[C@H](O)[C@@H](O)[C@@H]2O)cc1C1OC(=O)C(C)(O)C1O (stereo not given in full) | – | – | 3.3% [at 15.3 µM]
11 | C=CC1C(O[C@@H]2O[C@H](CO)[C@@H](O)[C@H](O)[C@H]2O)OC=C(C(=O)OC)C1Cc1nccc2c1[nH]c1ccccc12 (stereo not given in full) | – | – | -5.91% [at 27.7 µM]
12 | CN1CC[C@@H](NC(=O)Nc2ccc(C#N)cc2)C[C@@H]1c1nc2ccccc2[nH]1 | – | inactive | –
13 | CCOC(=O)[C@H]1O[C@@H]1C(=O)N[C@@H](CC(C)C)C(=O)NCCC(C)C | – | – | 1.59%
14 | COC(=O)C1=C(C#N)NC(C)=C(C(=O)OC(C)C)C1c1cccc([N+](=O)[O-])c1 (stereo not given) | – | – | -12.6%
15 | CC1=C2C=C(CO)C(CO)CCC2(C)CCC1=O (stereo not given) | – | – | 0.493%
16 | O=c1c2cccnc2n(-c2cccc([N+](=O)[O-])c2)c(=O)n1Cc1ccncc1 | – | inactive | –
17 | CC(C)C(=O)OCC(=O)[C@@]12O[C@H](C3CCCCC3)O[C@@H]1C[C@H]1[C@@H]3CCC4=CC(=O)C=C[C@]4(C)[C@H]3[C@@H](O)C[C@@]12C | – | inactive | –
18 | C=C1CC23CC1(O)CCC2C1=CC2OC(=O)C(C)(C2O)C1C3C(=O)O (stereo not given) | – | – | -3.64% [at 27.7 µM]
19 | CCC(NC(=O)CC(NC(=O)C(CO)NC(=O)C(CC)NC(=O)c1ccc[nH]1)c1ccccc1)C(=O)O (stereo not given) | – | inactive [at 15.3 µM] | –
20 | O=C1NC(Cc2ccc(O)cc2)C(=O)N2CCCC12 (stereo not given) | – | – | 2.52%

Row | Compound | Potency | outcome | activity, negative = inhibition
21 | COc1ccc(/C=C/C(=O)O[C@@H]2[C@@H](OC(C)=O)[C@@H](OC(C)=O)[C@H](O[C@H]3[C@@H]4C=CO[C@@H](O[C@@H]5O[C@H](CO)[C@@H](O)[C@H](O)[C@H]5O)[C@@H]4[C@@]4(CO)O[C@@H]34)O[C@H]2C)cc1O | – | – | -3.68% [at 15.3 µM]
22 | CC(=O)[C@@H]1CC[C@]2(C(=O)O)CC[C@]3(C)C(CCC4[C@@]5(C)CC[C@H](O)C(C)(C)C5CC[C@]43C)C12 (stereo not given in full) | – | – | -6.72% [at 27.7 µM]
23 | C[C@@H]1[C@H](O)[C@@H](C)/C=C/C=C\C=C\C=C\C=C\C=C\C=C\[C@H](O[C@@H]2O[C@H](C)[C@@H](O)[C@H](N)[C@@H]2O)C[C@@H]2O[C@](O)(C[C@@H](O)C[C@@H](O)[C@H](O)CC[C@@H](O)C[C@@H](O)CC(=O)O[C@H]1C)C[C@H](O)[C@H]2C(=O)O (stereo in doubt) | – | – | -16%
24 | C[C@@H]1CC[C@H]2C(C)(C)[C@H](O)[C@H](O)C[C@]2(C)[C@@]12Cc1c(O)cc3c(c1O2)CNC3=O | – | – | -9.27% [at 27.7 µM]
25 | CC1(CO)CC[C@]2(C(=O)O[C@@H]3O[C@H](CO)[C@@H](O)[C@H](O)[C@H]3O)CC[C@]3(C)C(=CCC4[C@@]5(C)C[C@H](O)[C@H](O[C@@H]6OC[C@@H](O)[C@H](O)[C@H]6O)[C@@](C)(CO)C5CC[C@]43C)C2C1 (stereo not given in full) | – | – | -3.86% [at 15.3 µM]
26 | CCN(CC)Cc1cc(Nc2ccnc3cc(Cl)ccc23)ccc1O | – | inactive | –
27 | CC(C)N(C[C@H]1O[C@@H](n2cnc3c(N)ncnc32)[C@H](O)[C@@H]1O)C1CC(CCc2nc3ccc(C(C)(C)C)cc3[nH]2)C1 (stereo not given in full) | inactive | – | –
28 | COc1c(C(CC(C)C)OC(C)=O)ccc(Oc2c(O)cc(C)cc2/C=C/C(C)=O)c1C(=O)O (stereo not given) | – | – | -0.0458% [at 27.7 µM]
29 | C[C@@H](OC(=O)/C=C/c1ccc(O)cc1)C1=C[C@]2(C=C[C@@H]3C(C(=O)O)=CO[C@@H](O[C@@H]4O[C@H](CO[C@@H]5O[C@H](CO)[C@@H](O)[C@H](O)[C@H]5O)[C@@H](O)[C@H](O)[C@H]4O)[C@@H]32)OC1=O | – | – | -8.62% [at 15.3 µM]
30 | Cc1nnc(C(C)C)n1C1CC2CCC(C1)N2CC[C@H](NC(=O)C1CCC(F)(F)CC1)c1ccccc1 (stereo not given in full) | inactive | – | –
31 | CC1(C)CC[C@]2(C(=O)O[C@@H]3O[C@H](CO)[C@@H](O)[C@H](O)[C@H]3O)CC[C@]3(C)C(=CCC4[C@@]5(C)C[C@@H](O)[C@H](O)[C@@](C)(CO)C5CC[C@]43C)C2C1 (stereo not given in full) | – | inactive [at 15.3 µM] | –
32 | COC1=Cc2c(nc3n(c2=O)C(C)C(=O)NC3(O)C(C)C)OC=C1 (stereo not given) | – | inactive [at 27.7 µM] | –
33 | COc1ccc2c(c1)OC[C@]1(O)c3cc4c(cc3O[C@H]21)OCO4 | – | – | 3.73% [at 27.7 µM]
34 | C=C1C[C@]23C[C@H]1CC[C@H]2[C@@]12C=C[C@H](O)[C@@](C)(C(=O)O1)[C@H]2[C@@H]3C(=O)O | – | inactive [at 27.7 µM] | –
35 | CO/N=C(\C(=O)N[C@@H]1C(=O)N2C(C(=O)O)=C(CSc3cnns3)CS[C@H]12)c1csc(N)n1 | 20.2 µM (active) | – | –
36 | COc1cccc(-c2ccc([C@@H](Oc3cc(-c4ccc(C[C@H](N)C(=O)O)cc4)nc(N)n3)C(F)(F)F)cc2)c1 | – | inactive | –
37 | CC1CCCC2OC2C(=O)c2c(O)cc(O)cc2CC(=O)O1 (stereo not given) | – | inactive | –
38 | C=C[C@H]1[C@H](O[C@@H]2O[C@H](CO)[C@@H](O)[C@H](O)[C@H]2O)OC=C(C(=O)OC)[C@H]1C[C@@H]1N[C@H](C(=O)O)Cc2c1[nH]c1ccccc21 | – | – | -10.2% [at 27.7 µM]
39 | O=C(O)C[C@H]1CCC(=O)[C@@H]1C/C=C\CCOC1OC(CO)C(O)C(O)C1O (stereo not given in full) | – | – | -9.52% [at 27.7 µM]
40 | NC(=O)c1ccc(OCC2NC(=O)C3CCCN3C2=O)cc1 (stereo not given) | – | – | 0.0234%
